Activity calls are given as the source filed them. How the source made its calls: active means hit-call score of the fitted dose curve at least 0.9, where 1 is the maximum; inactive means score below 0.9.
Legend:
[1] = ATG_GRE_CIS: Attagene CIS-FACTORIAL HepG2 Assay for human Glucocorticoid Response Elements (GRE) (AID 2282947); conditions: HepG2 GRE cis-reporter, Attagene multiplex mRNA; actives raise or lower the signal
Outline: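 Assay uses human hepatoma HepG2 cells transfected with cis-promoter reporter units, exposed 24 h. mRNA from reporters detected by RT-PCR plus capillary electrophoresis; DMSO serves as negative control and baseline.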

[2] = ATG_ISRE_CIS: Attagene CIS-FACTORIAL HepG2 Assay for human Interferon Regulatory Factor 1 (IRF1) binding to an Interferon-Stimulated Response Element (ISRE) (AID 2282948); conditions: HepG2 ISRE cis-reporter (Attagene), mRNA transcription readout; actives raise or lower the signal
Outline: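 Cell-based cis-reporter assay; HepG2; 24 h exposure; reporter mRNA by RT-PCR plus capillary electrophoresis fluorescence; activity in either direction scored relative to DMSO.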

[3] = ATG_M_32_CIS: Attagene CIS-FACTORIAL HepG2 Assay for M32 Transcription Factor (Internal Marker) (AID 2282949); conditions: HepG2 Attagene cis-factorial M32 reporter, mRNA; actives raise or lower the signal;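 further: background control marker of the multiplexed CIS panel rather than a real target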
Outline: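 Internal background marker read-out: RT-PCR/capillary electrophoresis fluorescence of reporter transcripts from transiently transfected HepG2 cells after 24 h chemical exposure. Activity fitted bidirectionally relative to DMSO negative control.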

[4] = ATG_M_06_CIS: Attagene CIS-FACTORIAL HepG2 Assay for M06 Transcription Factor (Internal Marker) (AID 2282950); conditions: HepG2 Attagene CIS-FACTORIAL M06 internal marker reporter; actives raise or lower the signal
Outline: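 HepG2 cells transiently transfected with cis-regulated multiple reporter transcription units were exposed to chemical for 24 h; reporter mRNA was quantified by RT-PCR, 6-FAM primer labelling, HpaI digestion and capillary electrophoresis, fitted bidirectionally against DMSO.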

[5] = biological target: Hypoxia-inducible factor 1-alpha (Homo sapiens) (UniProt Q16665); experiment: ATG_HIF1a_CIS: Attagene CIS-FACTORIAL HepG2 Assay for human Hypoxia Inducible Factor 1 (HIF1A) (AID 2282951); conditions: HepG2 Attagene cis-factorial HIF1a reporter transcription; actives raise or lower the signal
Chain of Hypoxia-inducible factor 1-alpha (Homo sapiens) (Q16665 whole entry, looked up): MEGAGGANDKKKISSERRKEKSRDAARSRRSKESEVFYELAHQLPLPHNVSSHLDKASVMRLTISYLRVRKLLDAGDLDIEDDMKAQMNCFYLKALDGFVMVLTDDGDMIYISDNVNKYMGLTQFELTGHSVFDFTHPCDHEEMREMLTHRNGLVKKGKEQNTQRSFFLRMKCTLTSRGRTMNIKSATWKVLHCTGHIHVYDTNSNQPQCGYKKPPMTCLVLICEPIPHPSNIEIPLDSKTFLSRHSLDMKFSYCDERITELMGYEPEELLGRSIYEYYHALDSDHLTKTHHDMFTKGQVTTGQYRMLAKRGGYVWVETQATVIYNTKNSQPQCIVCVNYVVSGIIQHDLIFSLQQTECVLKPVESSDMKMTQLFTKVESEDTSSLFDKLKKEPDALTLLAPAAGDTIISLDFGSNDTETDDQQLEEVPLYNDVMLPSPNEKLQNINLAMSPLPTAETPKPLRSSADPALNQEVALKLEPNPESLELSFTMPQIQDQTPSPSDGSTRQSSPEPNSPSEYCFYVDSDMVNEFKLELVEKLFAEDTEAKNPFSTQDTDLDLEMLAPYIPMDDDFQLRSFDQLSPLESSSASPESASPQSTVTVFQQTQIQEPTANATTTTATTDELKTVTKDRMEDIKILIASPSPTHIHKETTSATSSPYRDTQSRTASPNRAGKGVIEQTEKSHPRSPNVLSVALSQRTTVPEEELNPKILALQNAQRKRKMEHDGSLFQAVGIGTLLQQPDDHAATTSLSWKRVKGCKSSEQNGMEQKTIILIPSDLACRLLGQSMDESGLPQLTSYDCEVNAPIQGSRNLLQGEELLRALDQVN
Outline: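 HepG2, transient cis-reporter library, 24 h dosing. RNA → RT (oligo dT) → PCR → 6-FAM primer extension → HpaI → CE. Bidirectional curve fit vs DMSO.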

[6] = biological target: Hepatocyte nuclear factor 6 (Homo sapiens) (UniProt Q9UBC0); experiment: ATG_HNF6_CIS: Attagene CIS-FACTORIAL HepG2 Assay for human Hepatocyte Nuclear Factor 6 (HNF6) (AID 2282952); conditions: HepG2 Attagene cis-factorial HNF6 reporter transcription; actives raise or lower the signal
Chain of Hepatocyte nuclear factor 6 (Homo sapiens) (Q9UBC0 whole entry, looked up): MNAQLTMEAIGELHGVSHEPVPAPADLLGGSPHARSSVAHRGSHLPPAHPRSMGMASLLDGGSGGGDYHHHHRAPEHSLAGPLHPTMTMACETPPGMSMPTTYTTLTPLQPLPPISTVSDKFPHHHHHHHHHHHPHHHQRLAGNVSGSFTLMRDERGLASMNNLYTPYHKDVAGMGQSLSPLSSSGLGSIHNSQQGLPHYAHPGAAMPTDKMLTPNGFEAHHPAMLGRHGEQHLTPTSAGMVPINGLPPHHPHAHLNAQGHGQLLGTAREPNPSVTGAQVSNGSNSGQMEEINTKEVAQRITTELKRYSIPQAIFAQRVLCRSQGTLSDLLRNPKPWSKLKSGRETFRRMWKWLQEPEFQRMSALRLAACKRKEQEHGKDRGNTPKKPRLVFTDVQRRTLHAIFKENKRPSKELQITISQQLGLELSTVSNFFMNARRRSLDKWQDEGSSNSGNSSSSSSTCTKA
Outline: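 HepG2 cells transiently transfected with cis-element-driven multiple reporter transcription units, dosed 24 h; reporter mRNA quantified by RT-PCR, FAM primer extension, HpaI digestion and capillary electrophoresis; bidirectional fit versus DMSO baseline.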

[7] = biological target: Heat shock factor protein 1 (Homo sapiens) (UniProt Q00613); experiment: ATG_HSE_CIS: Attagene CIS-FACTORIAL HepG2 Assay for human Heat Shock Transcription Factor 1 (HSE) (AID 2282953); conditions: HepG2 HSE cis-reporter, Attagene RNA transcription; actives raise or lower the signal
Chain of Heat shock factor protein 1 (Homo sapiens) (Q00613 whole entry, looked up): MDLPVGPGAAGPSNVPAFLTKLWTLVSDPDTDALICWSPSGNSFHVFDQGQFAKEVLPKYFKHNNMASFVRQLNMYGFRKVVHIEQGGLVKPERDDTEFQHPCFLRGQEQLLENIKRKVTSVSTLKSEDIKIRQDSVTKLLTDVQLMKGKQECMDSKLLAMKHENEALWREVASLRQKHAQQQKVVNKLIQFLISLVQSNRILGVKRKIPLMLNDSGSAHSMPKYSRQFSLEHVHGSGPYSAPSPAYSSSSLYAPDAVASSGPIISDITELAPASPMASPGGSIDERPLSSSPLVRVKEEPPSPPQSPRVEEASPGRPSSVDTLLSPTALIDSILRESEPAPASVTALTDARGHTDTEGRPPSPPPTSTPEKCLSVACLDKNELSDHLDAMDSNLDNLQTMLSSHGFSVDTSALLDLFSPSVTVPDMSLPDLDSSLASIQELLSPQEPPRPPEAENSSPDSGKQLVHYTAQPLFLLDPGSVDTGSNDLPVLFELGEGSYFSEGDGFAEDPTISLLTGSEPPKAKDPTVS
Outline: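 HepG2 cells transiently transfected with multiple reporter transcription units under cis-regulatory promoter control, measuring endogenous transcription factor activity. After 24 h chemical exposure, reporter mRNA quantified by RT-PCR, fluorescent labelling, HpaI digestion and capillary electrophoresis; bidirectional fit versus DMSO.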

[8] = ATG_MRE_CIS: Attagene CIS-FACTORIAL HepG2 Assay for human Metal Responsive Element (MRE) (AID 2282954); conditions: HepG2 MRE cis-reporter transcription, Attagene multiplex; actives raise or lower the signal
Outline: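 After a 24 h chemical exposure, transiently transfected HepG2 cells yield RNA whose reporter sequences are amplified, FAM-labelled and sized by capillary electrophoresis. Curves are fitted bidirectionally relative to DMSO.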

[9] = ATG_PBREM_CIS: Attagene CIS-FACTORIAL HepG2 Assay for human Phenobarbital-responsive Enhancer Module (PBREM) (AID 2282955); conditions: HepG2 PBREM cis-reporter, Attagene multiplexed transcription; actives raise or lower the signal
Outline: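 HepG2, transient MRTU transfection, 24 h dosing; RNA → oligo(dT) RT → PCR → 6-FAM extension → HpaI → CE. Bidirectional fit vs DMSO.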

[10] = biological target: Paired box protein Pax-6 (Homo sapiens) (UniProt P26367); experiment: ATG_Pax6_CIS: Attagene CIS-FACTORIAL HepG2 Assay for human Paired Box 6 (PAX6) (AID 2282956); conditions: HepG2 CIS-FACTORIAL PAX6 reporter transcription, RNA readout; actives raise or lower the signal
Chain of Paired box protein Pax-6 (Homo sapiens) (P26367 whole entry, looked up): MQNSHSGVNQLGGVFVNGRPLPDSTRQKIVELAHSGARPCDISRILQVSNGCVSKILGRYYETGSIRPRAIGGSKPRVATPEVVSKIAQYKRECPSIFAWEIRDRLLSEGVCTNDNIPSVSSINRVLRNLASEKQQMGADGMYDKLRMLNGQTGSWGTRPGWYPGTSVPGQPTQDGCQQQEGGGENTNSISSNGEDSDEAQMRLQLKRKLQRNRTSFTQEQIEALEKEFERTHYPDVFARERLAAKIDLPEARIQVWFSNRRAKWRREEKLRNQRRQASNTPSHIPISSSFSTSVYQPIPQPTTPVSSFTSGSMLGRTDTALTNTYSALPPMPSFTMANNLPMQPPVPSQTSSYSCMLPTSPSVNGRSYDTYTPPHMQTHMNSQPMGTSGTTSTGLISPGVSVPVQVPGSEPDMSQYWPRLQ
Outline: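 Multiplexed cis-reporter HepG2 system; 24 h treatment; reporter mRNA read by RT-PCR/CE fluorescence; bidirectional fit vs DMSO.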

[11] = ATG_PXRE_CIS: Attagene CIS-FACTORIAL HepG2 Assay for human Pregnane X Receptor Element (PXRE) (AID 2282957); conditions: HepG2 Attagene CIS-FACTORIAL PXRE reporter, mRNA; actives raise or lower the signal
Outline: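 HepG2 cells transiently transfected with cis-regulated multiple reporter transcription units; endogenous factor activity measured as reporter mRNA 24 h after dosing. RT-PCR, fluorescent primer extension, HpaI digestion, capillary electrophoresis; bidirectional fit versus DMSO baseline.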

[12] = ATG_PPRE_CIS: Attagene CIS-FACTORIAL HepG2 Assay for human Peroxisome Proliferator-activated Response Element (PPRE) (AID 2282958); conditions: HepG2 PPRE cis-element reporter, Attagene transcription factor profiling; actives raise or lower the signal
Outline: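 Transcript-level reporter induction in transfected HepG2 cells after 24 h chemical exposure, quantified by fluorescence from RT-PCR products separated by capillary electrophoresis.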

[13] = ATG_RORE_CIS: Attagene CIS-FACTORIAL HepG2 Assay for human RAR-related Orphan Receptor Element (RORE) (AID 2282959); conditions: HepG2 Attagene cis-factorial RORE reporter, mRNA; actives raise or lower the signal
Outline: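 Multiplexed reporter assay measuring mRNA induction from a cis promoter element in transiently transfected HepG2 cells after 24 h treatment. Detection via RT-PCR and capillary electrophoresis fluorescence; DMSO serves as baseline.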

[14] = ATG_Sox_CIS: Attagene CIS-FACTORIAL HepG2 Assay for human SRY-box transcription factor (SOX) (AID 2282960); conditions: HepG2 Attagene cis-factorial SOX reporter, mRNA; actives raise or lower the signal
Outline: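 Cells were transfected with reporter constructs under cis-regulatory promoters, then exposed to chemicals for 24 h. Reporter transcripts were quantified by fluorescence after RT-PCR and capillary electrophoresis; activity was fitted in both directions against DMSO.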

[15] = biological target: Transcription factor Sp1 (Homo sapiens) (UniProt P08047); experiment: ATG_Sp1_CIS: Attagene CIS-FACTORIAL HepG2 Assay for human Specificity Protein 1 (Sp1) (AID 2282961); conditions: HepG2 Sp1 cis-reporter transcription, actives raise or lower the signal
Chain of Transcription factor Sp1 (Homo sapiens) (P08047 whole entry, looked up): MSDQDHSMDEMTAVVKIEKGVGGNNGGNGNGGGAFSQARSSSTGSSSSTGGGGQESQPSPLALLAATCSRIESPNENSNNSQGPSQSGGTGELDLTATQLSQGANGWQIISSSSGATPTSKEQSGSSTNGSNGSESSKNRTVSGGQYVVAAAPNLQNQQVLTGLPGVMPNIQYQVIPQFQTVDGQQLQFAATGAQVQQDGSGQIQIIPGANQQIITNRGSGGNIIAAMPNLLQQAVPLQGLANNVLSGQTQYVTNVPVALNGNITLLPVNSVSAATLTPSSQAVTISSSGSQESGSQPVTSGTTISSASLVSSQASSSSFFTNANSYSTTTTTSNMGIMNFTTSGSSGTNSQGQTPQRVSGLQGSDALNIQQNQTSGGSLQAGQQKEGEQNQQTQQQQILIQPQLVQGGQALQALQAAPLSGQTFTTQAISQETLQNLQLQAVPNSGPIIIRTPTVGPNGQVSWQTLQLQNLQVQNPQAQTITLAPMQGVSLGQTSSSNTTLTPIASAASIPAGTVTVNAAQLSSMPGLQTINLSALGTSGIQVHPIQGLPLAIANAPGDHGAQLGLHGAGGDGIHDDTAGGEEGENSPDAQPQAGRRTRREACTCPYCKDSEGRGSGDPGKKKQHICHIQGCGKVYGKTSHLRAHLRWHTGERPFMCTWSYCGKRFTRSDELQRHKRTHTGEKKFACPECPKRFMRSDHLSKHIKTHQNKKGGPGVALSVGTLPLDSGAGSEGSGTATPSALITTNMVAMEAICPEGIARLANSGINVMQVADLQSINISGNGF
Outline: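 Measures mRNA induction of an Sp1-linked reporter in HepG2 cells 24 h post-dosing. Multiplexed reporters read by RT-PCR and capillary electrophoresis; DMSO serves as negative control and baseline.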

[16] = ATG_SREBP_CIS: Attagene CIS-FACTORIAL HepG2 Assay for human Sterol Regulatory Element Binding (SREBP) (AID 2282962); conditions: HepG2 Attagene cis-factorial SREBP reporter, mRNA; actives raise or lower the signal
Outline: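 mRNA induction of transfected cis-promoter reporters in HepG2 cells, 24 h post-dose. Detection: RT-PCR with 6-FAM-labelled products, HpaI digest, capillary electrophoresis. DMSO served as negative control and baseline.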

[17] = biological target: Signal transducer and activator of transcription 3 (Homo sapiens) (UniProt P40763); experiment: ATG_STAT3_CIS: Attagene CIS-FACTORIAL HepG2 Assay for human Signal Transducer and Activator of Transcription 3 (STAT3) (AID 2282963); conditions: HepG2, Attagene cis-factorial STAT3 reporter transcription; actives raise or lower the signal
Chain of Signal transducer and activator of transcription 3 (Homo sapiens) (P40763 whole entry, looked up): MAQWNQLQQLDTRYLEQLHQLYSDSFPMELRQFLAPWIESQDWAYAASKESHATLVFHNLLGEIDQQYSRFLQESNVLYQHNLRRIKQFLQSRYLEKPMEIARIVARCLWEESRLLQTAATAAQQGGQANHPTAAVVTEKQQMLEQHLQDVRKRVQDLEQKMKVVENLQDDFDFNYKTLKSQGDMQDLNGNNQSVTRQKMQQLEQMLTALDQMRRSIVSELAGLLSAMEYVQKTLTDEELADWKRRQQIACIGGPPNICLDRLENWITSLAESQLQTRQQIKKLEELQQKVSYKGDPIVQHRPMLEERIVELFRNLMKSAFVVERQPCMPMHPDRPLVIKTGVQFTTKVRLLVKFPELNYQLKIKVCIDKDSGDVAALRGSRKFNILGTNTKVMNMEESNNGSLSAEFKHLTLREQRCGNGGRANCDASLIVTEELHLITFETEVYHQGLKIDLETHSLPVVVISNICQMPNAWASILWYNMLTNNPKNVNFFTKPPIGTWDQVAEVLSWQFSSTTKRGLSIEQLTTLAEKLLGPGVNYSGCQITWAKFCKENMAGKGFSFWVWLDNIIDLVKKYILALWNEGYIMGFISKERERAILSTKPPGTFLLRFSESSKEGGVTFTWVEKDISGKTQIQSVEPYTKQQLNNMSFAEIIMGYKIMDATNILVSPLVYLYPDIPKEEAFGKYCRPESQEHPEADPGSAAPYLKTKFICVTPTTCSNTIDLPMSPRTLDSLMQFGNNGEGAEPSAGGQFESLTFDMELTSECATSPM
Outline: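 After a 24 h compound incubation, total RNA from MRTU-transfected HepG2 cells was converted to cDNA and reporter sequences PCR-amplified, labelled and profiled by capillary electrophoresis. Gain and loss of signal were referenced to DMSO.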

[18] = ATG_TA_CIS: Attagene CIS-FACTORIAL HepG2 Assay for human TA Basal Promoter (AID 2282964); conditions: HepG2 Attagene CIS-factorial TA basal promoter reporter; actives raise or lower the signal
Outline: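 HepG2 cells transiently transfected with multiplexed cis-promoter reporter units, dosed 24 h. Reporter mRNA measured by RT-PCR, 6-FAM labelling, HpaI digestion and capillary electrophoresis; bidirectional fit versus DMSO baseline, serving as background control.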

[19] = ATG_TCF_b_cat_CIS: Attagene CIS-FACTORIAL HepG2 Assay for human T-Cell-Factor with beta-catenin (TCF/b-cat) (AID 2282965); conditions: HepG2 TCF/beta-catenin cis-reporter transcription, actives raise or lower the signal
Outline: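 Measured: reporter mRNA in HepG2 transiently transfected with cis-promoter reporter units, 24 h after chemical addition. Fitting was bidirectional, DMSO as negative control.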

[20] = ATG_TAL_CIS: Attagene CIS-FACTORIAL HepG2 Assay for human TAL Basal Promoter (AID 2282966); conditions: HepG2 Attagene cis-factorial TAL promoter reporter; actives raise or lower the signal;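 further: background control endpoint measuring basal TAL promoter reporter mRNA not a specific factor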
Outline: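 HepG2 cells were transiently transfected with promoter-driven multiplexed reporter units and dosed for 24 h. Reporter mRNA was measured by RT-PCR with capillary electrophoresis fluorescence; bidirectional fits used DMSO as baseline, serving as a background control.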

Measured: AC50

ClCc1cccnc1
active: [1] 72.5 µM | [8] 45.9 µM | [10] 75.4 µM | [15] 30.8 µM
not listed: [20]
inactive: all other assays above

CN(CCCC(=O)c1cccnc1)N=O
active: [11] 27.2 µM
inactive: all other assays above

ClC1=C(Cl)[C@]2(Cl)[C@H]3[C@H]([C@H]4C=C[C@H]3C4)[C@@]1(Cl)C2(Cl)Cl
active: [5] 4.66 µM | [8] 3.77 µM | [11] 1.6 µM
not listed: [20]
inactive: all other assays above

CCOP(=S)(OCC)SCSP(=S)(OCC)OCC
active: [9] 1.06 µM | [11] 0.192 µM
inactive: all other assays above

CCN(CC)C(=O)Cl
inactive: all assays above

CC(Br)C(=O)O (stereo not drawn)
inactive: all assays above

CCOC(=O)Nc1cccc(OC(=O)Nc2ccccc2)c1
active: [11] 100 µM
inactive: all other assays above

From PubChem BioAssay (EPA / NIEHS)
